In the supplement of paper PMC6555819:

Columns and labels:
Experiment in all cases: PBM binding z-score (relative to random genomic background probes); higher = stronger binding; sequences stand for … in GC…GCGATTGACAGCGTAGAATGAAGG
[1] = test system: RARb homodimer (NR concentration 270 nM)
Method in brief: (§1)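 On custom Agilent 4×180K arrays, double-stranded probes with 34-nt variable regions carried direct-repeat seeds, single-nucleotide variants, half-site ablations or random human genomic background. Ligand-free nuclear receptor dimers were applied for 1 h, and binding was read with antibodies against each partner (one per run). Binding z-scores come from regression-normalized fluorescence, with the random background probes as reference.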

[2] = test system: RARg:RXRa (NR concentration 270 nM, RXRa partner concentration 90 nM)
Method in brief: as §1

[3] = test system: RARg homodimer (NR concentration 270 nM)
Method in brief: as §1

[4] = test system: RXRa DBDmut IVT, anti-RXR (DBD mutation: RXRa K156A/R161A, NR concentration 90 nM)
Method in brief: as §1

[5] = test system: RXRa homodimer (NR concentration 180 nM)
Method in brief: as §1

[6] = test system: THRa:RXRa (NR concentration 90 nM, RXRa partner concentration 90 nM)
Method in brief: as §1

[7] = test system: THRa homodimer (NR concentration 90 nM)
Method in brief: as §1

[8] = test system: VDR:RXRa (NR concentration 270 nM, RXRa partner concentration 90 nM)
Method in brief: as §1

[9] = test system: VDR homodimer (NR concentration 270 nM)
Method in brief: as §1

Sequence | PBM binding z-score [1] | PBM binding z-score [2] | PBM binding z-score [3] | PBM binding z-score [4] | PBM binding z-score [5] | PBM binding z-score [6] | PBM binding z-score [7] | PBM binding z-score [8] | PBM binding z-score [9]
ATATGTAGGTTAGGGTCATTCCGAAAGTAGGGAA | 3.13 | 3.89 | 2.85 | 2.61 | 5.22 | 4.18 | 3.01 | 4.54 | 3.59
TTACGAAGGTGAAAGGTCGTTGATGCACGCCTTG | 2.49 | 4.08 | 2.19 | 0.342 | 5.5 | 2.33 | 0.141 | 3.25 | 1.25
CTATTTAGGTTAAGGGGGTCATTCAGTTTGAAAG | 3.95 | 5.19 | 4.01 | 2.74 | 5.73 | 4.05 | 2.07 | 7.31 | 6.2
TCGAGTAGGTTACGGGGGCATTGAGGGATGAAGA | 2.27 | 3.47 | 2.72 | 1.71 | 2.66 | 2.97 | 1.39 | 3.66 | 3.13
GGAACGAGCGCAAAGTTGATAGCATCTGTCGACG | -0.951 | -0.446 | -0.392 | -0.219 | -0.2 | -0.823 | -1.24 | -0.765 | -0.905
ATATGTAGCTTAGGGTCATTCAGAAAGTAGGGAA | 2.97 | 3.71 | 2.73 | 2.16 | 4.87 | 4.07 | 3.15 | 4.27 | 3.71
TGTCAGAGTTCAAAGGTAACGTAAGTATCCACAC | 3.41 | 5.95 | 5.28 | 4.83 | 7.51 | 3.53 | -0.159 | 5.75 | 5.41
CAATCTAGGTCACGAAAGGTCAAAGTCGAATGAC | 5.85 | 8.09 | 8.64 | 2.58 | 8.63 | 5.02 | 3.08 | 6.99 | 3.66
CGAACTAGCTCAAGGACAGTGAATCTCCGCACGC | 0.214 | -0.134 | -0.141 | 0.392 | -0.227 | 1.42 | 1.48 | -0.322 | 0.226
CTATGTAGCTTAAGGGGGTCATTCAGTTTGAAAG | 3.58 | 4.42 | 3.15 | 2.56 | 5.27 | 3.69 | 2.41 | 6.4 | 6.05
TCGAGTAGGTTACCGGGGCATTCAGGGATGAAGA | 1.09 | 1.01 | 0.946 | -0.0634 | 0.997 | 2.25 | 0.104 | 0.816 | -0.232
TCTAGTTGGTCACGGAGGTCACACGCGACGGGTA | 4.41 | 4.66 | 4.95 | 1.4 | 4.97 | 3.67 | 2.4 | 5.87 | 3.43
ATCTCTAGGTAAAGTTCATTGAAAGATCGATAGA | 1.97 | 2.99 | 3.16 | 2.96 | 2.49 | 1.84 | 0.478 | 3.08 | 4.56
TCGAGTAGTTTACGGGGGCATTCAGGGATGAAGA | 1.53 | 2.16 | 1.57 | 2.09 | 1.48 | 3.55 | 1.05 | 3.09 | 3.23
CAATCTAGGTCACAGAGGTCAAAGTCCGTGCGTA | 5.7 | 7.55 | 7.82 | 3.44 | 8.19 | 4.8 | 3.43 | 8.07 | 7.51
CCGAGTAGGTTACGAGGGGGCATTCTGTGCGAAT | 2.05 | 3.13 | 2.43 | 1.11 | 1.68 | 3.55 | 0.547 | 4.89 | 2.56
